Measured values from PubChem BioAssay (NCATS).
Inconclusive results are not listed. The source made the active and inactive calls. Calls follow the shape of the dose curve; as a rule, active = well fitted curve in the direction sought with a large enough effect; inconclusive = small, poorly fitted or top-dose-only effect, or another doubt; inactive = no such curve, though single readings can be large; an effect the other way counts as inactive or inconclusive.

Assays:
[1] = qHTS of pediatric cancer cell lines to identify multiple opportunities for drug repurposing: Primary screen for U-2 OS cells (AID 1347096); conditions: U-2 OS viability, CellTiter-Glo luminescence, 48 h; series mostly up to 46 µM; also: nearly all actives have a fitted effect of over 50% in size
Outline: (§1)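 Cells (500-1,000/well) in growth media were settled 5 h at 37 degrees C, then given compounds for 48 h. Viability was read as CellTiter-Glo luminescence. Primary runs used MIPE at 11 points (0.78 nM-46 µM) and NPC at 8 points (0.59 nM-46 µM); follow-ups used 11 points.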

[2] = qHTS of pediatric cancer cell lines to identify multiple opportunities for drug repurposing: Primary screen for Saos-2 cells (AID 1347097); conditions: Saos-2 viability, CellTiter-Glo ATP luminescence, 48 h; series mostly up to 46 µM; also: nearly all actives have a fitted effect of over 40% in size
Outline: (§2)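 Cells seeded at 500-1,000 cells/well in growth media, rested 5 hours at 37 degrees C, 5% CO2, then dosed; MIPE compounds at 11-point (from 0.78 nM) and NPC at 8-point (from 0.59 nM) final concentrations. Viability by CellTiter-Glo luminescence after 48 hours.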

[3] = qHTS of pediatric cancer cell lines to identify multiple opportunities for drug repurposing: Primary screen for SK-N-SH cells (AID 1347098); conditions: SK-N-SH viability, CellTiter-Glo luminescence, 48 h; series mostly up to 57 µM; also: nearly all actives have a fitted effect of over 65% in size
Outline: (§3)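 Cells (500-1,000/well) rested 5 h, then received compounds for 48 h; metabolically active cells were measured by CellTiter-Glo luminescence. Final concentrations spanned up to 46 µM (MIPE, 11-point) or 0.59 nM-46 µM (NPC, 8-point) in primary screens, 11-point in follow-ups.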

[4] = qHTS of pediatric cancer cell lines to identify multiple opportunities for drug repurposing: Primary screen for NB1643 cells (AID 1347099); conditions: NB1643 neuroblastoma viability, CellTiter-Glo luminescence, 48 h; series mostly up to 46 µM; also: nearly all actives have a fitted effect of over 50% in size
Outline: as §2

[5] = qHTS of pediatric cancer cell lines to identify multiple opportunities for drug repurposing: Primary screen for LAN-5 cells (AID 1347100); conditions: LAN-5 neuroblastoma viability, CellTiter-Glo luminescence, 48 h; series mostly up to 46 µM
Outline: as §1

[6] = qHTS of pediatric cancer cell lines to identify multiple opportunities for drug repurposing: Primary screen for Rh18 cells (AID 1347102); conditions: Rh18 rhabdomyosarcoma viability, CellTiter-Glo luminescence, 48 h; series mostly up to 46 µM; also: nearly all actives have a fitted effect of over 65% in size
Outline: as §1

[7] = qHTS of pediatric cancer cell lines to identify multiple opportunities for drug repurposing: Primary screen for RD cells (AID 1347104); conditions: RD rhabdomyosarcoma viability, CellTiter-Glo luminescence, 48 h; series mostly up to 46 µM; also: nearly all actives have a fitted effect of over 55% in size
Outline: as §2

[8] = qHTS of pediatric cancer cell lines to identify multiple opportunities for drug repurposing: Primary screen for MG 63 (6-TG R) cells (AID 1347105); conditions: MG 63 (6-TG R) viability, CellTiter-Glo, 48 h; series mostly up to 46 µM; also: nearly all actives have a fitted effect of over 50% in size
Outline: as §2

[9] = qHTS of pediatric cancer cell lines to identify multiple opportunities for drug repurposing: Primary screen for BT-12 cells (AID 1347101); conditions: BT-12 viability, CellTiter-Glo luminescence, 48 h; series mostly up to 57.3 µM; also: nearly all actives have a fitted effect of over 25% in size
Outline: as §3

[10] = qHTS of pediatric cancer cell lines to identify multiple opportunities for drug repurposing: Primary screen for OHS-50 cells (AID 1347103); conditions: OHS-50 osteosarcoma viability, CellTiter-Glo luminescence, 48 h; series mostly up to 57.3 µM; also: nearly all actives have a fitted effect of over 40% in size
Outline: as §3

Measured: Potency
Potency is read from the fitted curve at half-maximal effect.

CC(C)c1ccc(Cn2ccc3c4c(N)nc(NC5CC5)nc4ccc32)cc1
active: [1] 18.7 µM | [2] 4.69 µM | [3] 21.5 µM | [4] 18.7 µM | [5] 18.7 µM | [6] 18.7 µM | [7] 14.8 µM | [8] 14.8 µM

Cc1ccc(NC(=O)C2(c3ccc4c(c3)OC(F)(F)O4)CC2)nc1-c1cccc(C(=O)O)c1
active: [1] 0.59 µM | [2] 0.148 µM | [3] 0.136 µM | [4] 0.0332 µM | [9] 0.122 µM | [6] 0.833 µM | [8] 0.148 µM

CNC(=O)c1ccc(-c2cnc3ncc(Cc4ccc5ncccc5c4)n3n2)cc1F
not listed: [8] | [9] | [10]
inactive: all other assays above

CN(c1ncccc1CNc1nc(Nc2ccc3c(c2)CC(=O)N3)ncc1C(F)(F)F)S(C)(=O)=O
active: [2] 6.62 µM | [3] 24.1 µM | [4] 2.35 µM | [9] 10.9 µM | [10] 5.44 µM | [8] 9.35 µM
inactive: [1] | [6]

Cc1[nH]c2ccccc2c1CCNCc1ccc(C=CC(=O)NO)cc1
active: [1] 0.469 µM | [2] 0.264 µM | [3] 0.271 µM | [4] 0.187 µM | [6] 0.0935 µM | [10] 0.153 µM | [7] 0.372 µM | [8] 0.469 µM

CCOc1ccccc1OCCNC(C)Cc1ccc(OC)c(S(N)(=O)=O)c1 (stereo not drawn)
not listed: [4]
inactive: all other assays above

COC(=O)Nc1ccc(-c2nc(N3CCOCC3)c3cnn(C4CCN(Cc5cccnc5)CC4)c3n2)cc1
active: [2] 0.833 µM | [3] 21.5 µM | [5] 14.8 µM | [6] 0.935 µM | [10] 0.109 µM | [7] 1.32 µM | [8] 0.235 µM
inactive: [1]

CCc1c2c(nc3ccc(O)cc13)-c1cc3c(c(=O)n1C2)COC(=O)[C@]3(O)CC
active: [2] 0.0187 µM | [3] 0.152 µM | [5] 0.001 µM | [6] 0.105 µM | [10] 0.0086 µM | [8] 0.0187 µM
inactive: [1]

COC(=O)C1=C(C)NC(C)=C(C(=O)OCCN2CCN(C(c3ccccc3)c3ccccc3)CC2)C1c1cccc([N+](=O)[O-])c1 (stereo not drawn)
active: [2] 13.3 µM | [4] 16.8 µM | [6] 16.8 µM
inactive: [1] | [8]

CCCCCCCCCC(=O)N[C@@H](Cc1c[nH]c2ccccc12)C(=O)N[C@H](CC(N)=O)C(=O)N[C@@H](CC(=O)O)C(=O)N[C@@H]1C(=O)NCC(=O)N[C@@H](CCCN)C(=O)N[C@@H](CC(=O)O)C(=O)N[C@H](C)C(=O)N[C@@H](CC(=O)O)C(=O)NCC(=O)N[C@H](CO)C(=O)N[C@@H]([C@@H](C)CC(=O)O)C(=O)N[C@@H](CC(=O)c2ccccc2N)C(=O)O[C@@H]1C
not listed: [3]
inactive: all other assays above

CN1CCN(c2ccc3nc(-c4c(N)c5c(F)cccc5[nH]c4=O)[nH]c3c2)CC1
active: [1] 18.7 µM | [2] 5.9 µM | [3] 15.2 µM | [6] 20.9 µM | [10] 1.72 µM | [7] 18.7 µM
inactive: [8]

CC1COC2(CCN(c3nc(=O)c4cc(C(F)(F)F)cc([N+](=O)[O-])c4s3)CC2)O1 (stereo not drawn)
not listed: [3] | [9]
inactive: all other assays above

Cc1ccc(S(=O)(=O)Nc2cc(Cl)ccc2C(=O)Nc2nc(-c3ccccc3)cs2)cc1
inactive: [1] | [6]
active: [2] 14.8 µM | [4] 3.72 µM | [5] 9.35 µM | [10] 8.63 µM | [7] 10.5 µM | [8] 9.35 µM

COc1ccc(-n2nc(C(N)=O)c3c2C(=O)N(c2ccc(N4CCCCC4=O)cc2)CC3)cc1
not listed: [4] | [5] | [9]
inactive: all other assays above

C[C@H]1C[C@@H]2[C@@H]([C@@H](O)C[C@@]3(C)[C@H]2CC[C@]3(O)C(=O)CO)[C@@]2(C)C=CC(=O)C=C12
not listed: [3] | [7]
inactive: all other assays above

Nc1nc(Nc2ccc(S(N)(=O)=O)cc2)nn1C(=O)c1c(F)cccc1F
active: [2] 13.2 µM | [3] 8.57 µM | [9] 13.7 µM | [10] 9.68 µM | [7] 11.8 µM
inactive: [1] | [6]

NC(=O)c1c(OCc2c(F)cc(Br)cc2F)nsc1NC(=O)NCCCCN1CCCC1
inactive: [1] | [2] | [4]
active: [9] 27.3 µM | [10] 24.3 µM | [7] 18.7 µM | [8] 5.9 µM

Clc1cccc(-c2nnnn2Cc2cccnc2)c1Cl
not listed: [4] | [5]
inactive: all other assays above

COc1ccc(CC2SC(=O)NC2=O)cc1C(=O)NCc1ccc(C(F)(F)F)cc1 (stereo not drawn)
not listed: [4] | [9] | [10]
inactive: all other assays above

CN(C)CCCN=c1c2ccccc2n(C)c2[nH]c(=O)n(C)c(=O)c12
inactive: [1] | [2]
active: [3] 4.29 µM | [5] 2.09 µM | [7] 13.2 µM

CC(=O)OCCN1C(=O)c2c(C)nc3ccc(S(=O)(=O)N4CCOCC4)cc3c2C1=O
inactive: [1] | [2] | [3] | [6] | [8]
active: [9] 10.9 µM | [10] 24.3 µM

Cc1coc2c1C(=O)C(=O)c1c-2ccc2c1CCCC2(C)C
inactive: [1] | [3] | [8]
active: [2] 1.66 µM | [9] 21.7 µM | [6] 20.9 µM

CC(C)[C@H](C(=O)Nc1ccc(C(=O)NO)cc1)c1ccccc1
active: [1] 1.18 µM | [2] 1.48 µM | [4] 0.418 µM | [9] 3.06 µM | [6] 0.743 µM | [10] 1.22 µM | [7] 2.64 µM | [8] 2.96 µM

C=CC(=O)Nc1cccc(Oc2nc(Nc3ccc(N4CCN(C)CC4)cc3OC)ncc2Cl)c1
active: [1] 23.5 µM | [2] 6.62 µM | [4] 1.18 µM | [5] 1.05 µM | [9] 34.3 µM | [6] 20.9 µM | [10] 4.85 µM | [7] 7.43 µM

Cc1ccc(C(N)=O)cc1Nc1nccc(-c2cn(C(C)C)c3cnccc23)n1
active: [2] 4.69 µM | [9] 6.85 µM | [10] 9.68 µM | [7] 16.6 µM
inactive: [1] | [4] | [6]

Nc1ccn([C@@H]2O[C@H](CO)[C@H](O)C2(F)F)c(=O)n1
inactive: [1] | [6]
active: [2] 3.72 µM | [4] 0.469 µM | [5] 0.0935 µM

COCCn1c2c([n+](Cc3cnccn3)c1C)C(=O)c1ccccc1C2=O
active: [1] 0.118 µM | [2] 0.0372 µM | [4] 0.209 µM | [5] 0.0047 µM | [6] 0.0332 µM | [10] 0.0153 µM | [7] 0.0118 µM | [8] 0.187 µM

COc1cc(C)c(Sc2cnc(NC(=O)c3ccc(CNC(C)C(C)C)cc3)s2)cc1C(=O)N1CCN(C(C)=O)CC1 (stereo not drawn)
inactive: [1] | [2]
active: [3] 12.1 µM | [9] 24.3 µM | [10] 2.43 µM | [8] 11.8 µM

Nc1ccc(C(=O)c2cc3c(ccc4ccccc43)[nH]2)cc1
inactive: [1] | [6]
active: [2] 2.35 µM | [4] 16.6 µM | [5] 0.833 µM | [9] 9.68 µM | [7] 5.9 µM

O=C(CCCCCCC(=O)Nc1ccc([C@H]2O[C@@H](CSc3nc(-c4ccccc4)c(-c4ccccc4)o3)C[C@@H](c3ccc(CO)cc3)O2)cc1)NO
inactive: [1] | [2]
active: [4] 7.43 µM | [5] 8.33 µM | [9] 21.7 µM | [6] 10.5 µM | [10] 15.3 µM | [7] 16.6 µM | [8] 14.8 µM

COc1cc2c(Oc3ccc(-c4cnc(Nc5ccc(F)cc5)n(C)c4=O)cc3F)ccnc2cc1OCCCN1CCOCC1
active: [1] 14.8 µM | [2] 2.09 µM | [4] 14.8 µM | [5] 1.18 µM | [9] 21.7 µM | [6] 2.64 µM | [10] 0.306 µM | [7] 9.35 µM | [8] 3.72 µM

O=C(NCCS(=O)(=O)c1ccc(C(F)(F)F)cn1)c1ccc(Cl)cc1
not listed: [3]
inactive: all other assays above

COc1cc(Nc2ncc(F)c(Nc3ccc4c(n3)N(COP(=O)(O)O)C(=O)C(C)(C)O4)n2)cc(OC)c1OC
active: [1] 4.69 µM | [2] 1.18 µM | [3] 4.29 µM | [6] 1.87 µM | [10] 1.22 µM | [8] 0.935 µM
